Out of some 300,000 compounds screened, about 37,000 (12%) were called active. The sample as a whole holds a higher share of actives than the screen did. A number with no mark means an inactive call. Rule as the data show it: active = max response mostly above about 13% (no sharp cut-off); inactive = mostly below about 14%.

A short description of this assay: Cycloheximide Counterscreen for Small Molecule Inhibitors of Shiga Toxin. Also: read at 38.3 µM for the half of the compounds with a filed dose; 0% is about no effect. The conditions noted are these: cell reporter, cycloheximide protein synthesis inhibition counterscreen; active compounds read high.
Regarding `Cc1c(C(=O)N2CCCC2)c(S(=O)(=O)NCC(C)c2ccccc2)c(C)n1C` (configuration not stated), the max response was -6.59%.

Turning to `CC1(C)CC(=O)C/C(=N\NC(=O)c2cccs2)C1`, the max response was 1.56%.

On to `Cc1ccc(CSc2nc3[nH]ncc3c(=O)[nH]2)cc1`, for which the max response is 44.4% (active).

Consider `Cc1ccc2c(c1)N(C(=O)CCC(=O)N1CCc3ccccc3C1)CCO2`, for which the max response is 13.8%.

As to `COc1ccc(C(=O)NC2CCN(C(=S)NCCc3ccccc3)CC2)cc1`, the max response is -2.31%.

As to `C=CCn1c(=NC(=O)c2cccs2)sc2cc(NC(C)=O)ccc21`, the max response was 16.5% (active).

Turning to `O=C(O)C1CCCN1S(=O)(=O)c1ccc(Br)cc1` (configuration not stated), the max response was -3.32%.

`Cc1ccc(NC(=O)c2cc(-c3ccc(C)o3)nc3ccccc23)nc1`: the max response is -0.954%.

Turning to `CCC/C(=N\O)c1c[nH]c2ccccc12`, the max response was 13.5%.

With `O=S(=O)(Nc1nccs1)c1ccc2c(c1)OCCO2`, the max response is 13.4%.

Take `Cc1ccc(CSc2nsc(C)c2C#N)cc1`: the max response was 22% (active).

In the case of `O=C(/C=C/c1ccc2c(c1)OCO2)NCc1cn2cc(Cl)ccc2n1`, the max response was 2.11%.

Consider `O=C(CSC(=S)N1CCCCC1)c1c(F)cccc1F`, for which the max response is 42.5% (active).

In the case of `CN(C(=O)c1ccccn1)c1nnc(-c2ccccn2)s1`, the max response was 68.8% (active).

For the molecule `CC(C(=O)N1CCN(c2ccccc2F)CC1)c1ccc([N+](=O)[O-])cc1` (configuration not stated), the max response was -0.676%.

Regarding `CSC(=S)N/N=C/c1c[nH]c2ccccc12`, the max response was 19.8% (active).

Consider `O=C(NCC1CCN(Cc2ccccc2Cl)CC1)Nc1cccc(Cl)c1`, for which the max response was 9.67%.

For the molecule `O=C(NCCO)C(=O)NCC(c1ccc2c(c1)OCO2)N1CCN(c2ccc(F)cc2)CC1` (configuration not stated), the max response was -1.46%.

`COc1ccc(SC[C@H](Cc2ccccc2)N2CCN(CCc3ccccc3)CCC2=O)cc1`: the max response was -4.06%.

Take `Nc1nc(SCCOc2ccccc2)n[nH]1`: the max response is 10.5%.

For `COc1cc(NC(=S)NCc2ccco2)c(OC)cc1Cl`, the max response was -2.3%.

Consider `COc1ccc(-c2cc(C(=O)N3CCN(c4ccc(F)cc4)CC3)no2)cc1`, for which the max response was -1.58%.

Turning to `Cc1ccc(C)c(NC2=NCC(=O)N2c2ccc3c(c2)OCCO3)c1`, the max response was 17.5% (active).

Consider `C=CCn1c(=O)c(C(=O)NCc2ccc3c(c2)OCO3)c(O)c2ccccc21`, for which the max response was -4.21%.

For the molecule `CCN1C(=O)/C(=C2\SC(N3CCCCC3)=NC2=O)c2ccccc21`, the max response was 18.4% (active).

`O=C(Nc1ccc(S(=O)(=O)Nc2nccs2)cc1)c1cccc(S(=O)(=O)N2CCOCC2)c1`: the max response is -1.31%.

As to `CCOc1ccccc1Nc1ccc(C(=O)O)cc1[N+](=O)[O-]`, the max response was -4.22%.

On to `CC(=NCc1ccc2c(c1)OCO2)c1c(O)[nH]c(=O)[nH]c1=O`, for which the max response is -1.94%.

As to `NC(=O)c1ccc(N2CCOCC2)nc1`, the max response is 3.99%.

With `CCn1c(SCC(=O)NC2CC2)nnc1-c1ccccc1OC`, the max response was -2.41%.

In the case of `CC(=O)N1Cc2ccccc2CC1C(=O)O` (configuration not stated), the max response was -1.38%.

As to `COc1ccc(Nc2nc(Cl)nc(NCc3ccco3)n2)cc1`, the max response is 5.68%.

For the molecule `Cc1cc(C)n(CCC(=O)N2CCN(S(=O)(=O)c3ccc(C)c(C)c3)CC2)n1`, the max response was -4.77%.

With `CCOc1cc(NC(=S)NCc2ccco2)c(OCC)cc1NC(=O)c1ccco1`, the max response is 6.2%.

Consider `Cc1cccc(S(=O)(=O)N2CN(CC3CCCO3)c3nc4ccccc4nc32)c1` (configuration not stated), for which the max response is 12.8%.

As for `CCOc1c(CNCc2ccc(C(=O)O)cc2)cccc1OC`, the max response was -3.44%.

On to `Cc1nn2c(NCCN(C)C)c3c(nc2c1-c1ccccc1)CCC3`, for which the max response was -2.49%.

Consider `O=C(Nc1ccc(Br)cn1)C1CCN(S(=O)(=O)c2cccs2)CC1`, for which the max response was 2.63%.

For the molecule `Cc1cc(=O)oc2c3c(cc(OCC(=O)NCCC(=O)N[C@@H](C)C(=O)O)c12)OC(C)(C)CC3`, the max response is -1.18%.

With `O=C(c1ccc2c(c1)OCO2)N1CCOCC1`, the max response is -3.42%.

Turning to `Cc1nn(-c2ccccc2)c(C)c1NC(=O)COc1ccc(Cl)cc1Cl`, the max response was -1.6%.

Take `O=C(NC1CCCC1)C(c1ccc(Cl)cc1)N(C(=O)c1csnn1)C1CC1` (configuration not stated): the max response was -3.62%.

For `Cc1cc(CNC(=O)c2cccc([N+](=O)[O-])c2)c2ccccc2n1`, the max response is 18.3%.

As to `Cc1ccccc1NC(=O)C(C)c1ccc(-c2ccccc2)c(F)c1` (configuration not stated), the max response is -5.36%.

Regarding `CC(=O)Nc1ccc(S(=O)(=O)N2CCN(CCCOc3cc(C)ccc3C)CC2)cc1`, the max response was -1.97%.

In the case of `COc1ccccc1N=Cc1c(O)c2ccccc2oc1=O`, the max response is 9.95%.

For the molecule `Cc1ccc(Nc2nc(N)nc(CN3CCN(Cc4ccccc4)CC3)n2)cc1Cl`, the max response was -3.89%.

In the case of `CCOC(=O)c1ccc(NC(=O)CSc2ncccn2)cc1`, the max response was 26.6% (active).

Take `CCc1ccc(Oc2nc([N+](=O)[O-])nn2C)cc1`: the max response is -1.09%.

Regarding `COc1ccccc1-c1cc(C(=O)NCCCn2ccnc2)no1`, the max response is -1.18%.

As to `C=Cn1cc[n+](CC(=O)c2ccc(OC)c(OC)c2)c1`, the max response was -1.55%.

As to `CCc1ccc(Oc2coc3cc(O)ccc3c2=O)cc1`, the max response was 31.5% (active).

`O=C(CN1CCCC1)Nc1sc2c(c1C(=O)Nc1ccccc1)CCCC2`: the max response was 0.772%.

In the case of `c1ccc(-c2cc(N3CCCCC3)c3ccccc3n2)cc1`, the max response was -6.32%.

Consider `Cc1ccc(NC(=O)NCC(c2cccnc2)N2CCOCC2)cc1` (configuration not stated), for which the max response is -4.08%.

With `O=C(c1cccc(S(=O)(=O)Nc2ccccc2Cl)c1)N1CCN(C(=O)c2ccco2)CC1`, the max response was -0.249%.

For `O=[N+]([O-])c1cccc(C2=NCCS2)c1`, the max response is 7.65%.

As to `COc1ccc(S(=O)(=O)NCCOc2ccccc2)cc1F`, the max response is -4.53%.

Regarding `O=C(c1cccnc1)N(c1cc2sc(=O)oc2c2ccccc12)S(=O)(=O)c1ccccc1`, the max response is -2.05%.

Consider `CCOc1ccccc1N1CCN(C(=O)c2ccc3[nH]c(C)c(C)c3c2)CC1`, for which the max response was -2.02%.

For `Cc1cccc(NS(=O)(=O)c2ccc(C(=O)NCC(C)(C)N3CCOCC3)cc2)c1C`, the max response was -1.4%.

For `Cc1ccc(-n2[nH]c(C)c(/C=N/NC(=O)c3cccc([N+](=O)[O-])c3)c2=O)cc1C`, the max response was 34.1% (active).

Take `CC(C)CC(=O)Nc1nnc(S(=O)(=O)N(C)c2ccc(Cl)cc2)s1`: the max response is -2.39%.

Turning to `Cc1ccc(/C=N/NC(=O)COc2ccccc2-c2ccccc2)cc1`, the max response was -1.02%.

`COc1ccc(C2C=C(c3ccc(Br)cc3)Nc3nc(NS(C)(=O)=O)nn32)cc1` (configuration not stated): the max response was -3.16%.

Take `O=C(c1ccco1)N1CCN(C(=O)C2c3ccccc3Oc3ccccc32)CC1`: the max response is 12.3% (active).

Consider `CC#CC[N+](C)(C)CCCCCC`, for which the max response was 0.922%.

Take `CN(C)C(=O)c1ccc(NC(=O)c2ccccc2-c2ccccc2)cc1`: the max response is -3.02%.

On to `O=c1[nH]c(N2CCOCC2)nc2ccccc12`, for which the max response is -4.42%.

Regarding `O=C1CCN(CCCc2ccccc2)CCN1CCO`, the max response is -4.59%.

Take `CCc1c(C)sc(NC(=O)c2cccs2)c1C(N)=O`: the max response was 63.8% (active).

Regarding `CC1CCN(CC(=O)c2c[nH]c3ccccc23)CC1`, the max response is 22.4%.

In the case of `COc1cc(NS(=O)(=O)c2ccccc2)ccc1-n1nc(C)cc1C`, the max response was -2.43%.

On to `COCc1cc(=O)[nH]c(-c2ccc(C(F)(F)F)cc2)n1`, for which the max response was -0.991%.

For `CCn1nc(C)c(NC(=O)/C=C/c2ccc(OC)c(COc3ccc(Br)cc3)c2)c1C`, the max response is 2.79%.

Turning to `N#Cc1c2c(c(N3CCN(CCO)CC3)n3c1nc1ccccc13)CCCC2`, the max response is -2.13%.

Turning to `CCOCCCN(C)C1CCN(C(=O)c2oc3ccccc3c2NC(=O)COc2cccc(C)c2)CC1`, the max response is -3.98%.

In the case of `COc1ccc(Cl)cc1NC(=O)CN(C)C(=O)CCCc1c[nH]c2ccccc12`, the max response is -3.1%.

Regarding `O=C(COc1ccc(S(=O)(=O)N2CCOCC2)cc1Cl)N1CCOCC1`, the max response is -5.7%.

Turning to `COc1ccccc1N1CCN(C(=O)CSc2ncnc3c2cnn3-c2ccc(C)c(C)c2)CC1`, the max response was 44.7% (active).

Turning to `CCn1c(Cc2cccs2)nnc1SCC(=O)c1ccc(C)cc1`, the max response was 35.4% (active).

For `Cc1ccc(C)c(N2CCN(C(=O)Cn3ncn4cccc4c3=O)CC2)c1`, the max response is -1.35%.

Turning to `CCc1ccc(Nc2ncc3c(n2)CC(c2ccco2)CC3=O)cc1` (configuration not stated), the max response is 26.7% (active).

Consider `CCCc1ccc(C(=O)[C@@H]2[C@@H](C(C)=O)N3c4ccc(F)cc4C=C[C@@H]3[C@@]23C(=O)Nc2ccccc23)cc1`, for which the max response was -1.55%.

For the molecule `CCCS(=O)(=O)Nc1ccc(-c2cn3c(n2)SCC3)cc1`, the max response is 1.28%.

For `O=C1/C(=C/c2cccs2)CCC1C1CCCC1` (configuration not stated), the max response was 29.4% (active).

For the molecule `COc1ccc(CNC(=O)C(C)n2nc(C)c3c(C)n(-c4ccccc4)nc3c2=O)c(OC)c1` (configuration not stated), the max response is -7.8%.

On to `COc1cc(-c2c(-c3ccc4c(c3)OCO4)noc2C)ccc1F`, for which the max response is 31.7% (active).

In the case of `O=C(COc1ccccc1)Nc1ccc(N2CCN(C(=O)c3cccs3)CC2)cc1`, the max response is -1.71%.

Turning to `CCOC(=O)c1c(C)n(C)c2ccc(OC)c(NS(=O)(=O)CC)c12`, the max response is 3.73%.

Consider `Cc1cc(Cl)c(S(=O)(=O)Nc2ccc3c(c2)OCCO3)cc1OCC(N)=O`, for which the max response was 40.8% (active).

In the case of `COc1ccc(NC(=O)CC(NC(C)c2ccccc2)C(=O)O)cc1` (configuration not stated), the max response was -3.91%.

Turning to `Cc1ccc(C(=O)N/C(=C/c2cccnc2)C(=O)O)cc1`, the max response was -0.563%.

With `NC1=NC(=O)C(Cc2cccc(Cl)c2)S1` (configuration not stated), the max response is 13%.

Regarding `O=[N+]([O-])c1cccc(S(=O)(=O)NCc2ccccn2)c1`, the max response was -2.36%.

Regarding `COc1cccc(C2c3[nH]c4ccccc4c3CCN2Cc2cccc(C)n2)c1` (configuration not stated), the max response is -0.212%.

Regarding `O=C(Nc1ccccc1)OCc1cn(-c2ccc(Cl)cc2)nn1`, the max response is -3.74%.
